Measured values reported in PMC4336329 (PLoS ONE, 2015).
Out of some 310,000 compounds screened, about 14,000 (4.5%) showed an effect of 50% or more. Effects have a minus sign here. Many of the other results were omitted from the sample, so strong results are more common in it than they were.

biological target: human ether-à-go-go-related gene (hERG) potassium channel (human, UniProt Q12809); assay: primary screen, population patch clamp on CHO cells stably expressing hERG; higher = less effect of the substance
Sequence (Q12809 whole entry, looked up): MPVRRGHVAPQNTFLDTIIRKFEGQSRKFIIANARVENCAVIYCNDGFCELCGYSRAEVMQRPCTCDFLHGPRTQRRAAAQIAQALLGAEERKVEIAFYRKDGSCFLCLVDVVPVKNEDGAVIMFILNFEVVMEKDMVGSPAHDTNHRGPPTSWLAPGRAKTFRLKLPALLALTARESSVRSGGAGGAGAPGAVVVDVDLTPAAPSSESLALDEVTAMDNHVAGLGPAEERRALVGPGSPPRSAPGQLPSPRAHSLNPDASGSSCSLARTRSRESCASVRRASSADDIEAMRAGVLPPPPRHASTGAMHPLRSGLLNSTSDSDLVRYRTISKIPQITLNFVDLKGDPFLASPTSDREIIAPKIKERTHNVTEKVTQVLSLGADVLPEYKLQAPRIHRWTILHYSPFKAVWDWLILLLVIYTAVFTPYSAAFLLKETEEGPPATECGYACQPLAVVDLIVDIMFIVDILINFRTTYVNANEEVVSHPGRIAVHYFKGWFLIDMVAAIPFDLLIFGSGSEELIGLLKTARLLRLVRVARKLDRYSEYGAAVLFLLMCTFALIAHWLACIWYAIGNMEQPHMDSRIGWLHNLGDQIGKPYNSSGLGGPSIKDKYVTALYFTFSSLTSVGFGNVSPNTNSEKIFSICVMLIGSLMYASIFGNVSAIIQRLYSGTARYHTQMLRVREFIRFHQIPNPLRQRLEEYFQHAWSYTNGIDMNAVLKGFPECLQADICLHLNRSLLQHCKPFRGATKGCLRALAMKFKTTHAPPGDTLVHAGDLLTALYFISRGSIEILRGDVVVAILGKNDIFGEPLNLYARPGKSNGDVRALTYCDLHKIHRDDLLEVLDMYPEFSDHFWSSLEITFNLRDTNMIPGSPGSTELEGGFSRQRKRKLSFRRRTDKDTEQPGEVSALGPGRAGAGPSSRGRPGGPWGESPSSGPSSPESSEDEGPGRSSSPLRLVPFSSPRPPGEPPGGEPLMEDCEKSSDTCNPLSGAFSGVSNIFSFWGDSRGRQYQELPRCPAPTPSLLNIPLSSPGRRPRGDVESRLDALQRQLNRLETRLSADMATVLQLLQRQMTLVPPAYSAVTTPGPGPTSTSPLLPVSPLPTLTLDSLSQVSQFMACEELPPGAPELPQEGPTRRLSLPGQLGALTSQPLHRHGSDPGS
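Note: peak tail current of the secondary pulse compared with the same well before compound.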

Row | SMILES | hERG current change (%, negative = inhibition) at 10uM [%]
1 | O=C(NCCN1C(=O)S/C(=C\c2cccnc2)C1=O)c1ccc([N+](=O)[O-])s1 | 5.15
2 | CCOC(=O)c1ccc(Cl)c(NC(=O)c2ccc(-c3ccccc3)cc2)c1 | 1.02
3 | O=C(CSc1nc(-c2ccccc2F)nc2nc[nH]c12)Nc1c(Cl)cc(Cl)cc1Cl | -6.09
4 | CSCC(C)N1CCC(n2nccc2NC(=O)c2ccccc2C)CC1 (centres unmarked) | -16.6
5 | O=P(O)(c1ccccc1)c1ccccc1O | -7.16
6 | Cc1ccc2nc3c(cc(C(=O)NCCc4ccccc4)c(=N)n3CC3CCCO3)c(=O)n2c1 (centres unmarked) | -76.9
7 | Cc1sc2c(c1C)c(=O)n(-c1ccc(Cl)cc1)c(=O)n2Cc1cc(=O)n2ccccc2n1 | -36.4
8 | Cc1noc(C)c1CSc1nnc(C)c(=O)[nH]1 | 7.14
9 | N=c1c2c(-c3ccccc3)c(-c3ccccc3)oc2ncn1Cc1ccco1 | 0.861
10 | CCOc1ccc2nc(N3CCC(C(=O)N4CCC5(CC4)OCCO5)CC3)sc2c1 | -8.46
11 | NNC(=O)c1oc2nc(-c3ccccc3)cc(-c3ccco3)c2c1N | 0.558
12 | CCc1nnc(NS(=O)(=O)c2ccc(NC(=O)c3ccccc3OC)cc2)s1 | 18.5
13 | CNC(=S)NC1CC2CCC(C1)N2Cc1ccccc1 (centres unmarked) | -16.5
14 | CN1CCN(CC(O)COC(c2ccc(Cl)cc2)c2ccc(Cl)cc2)CC1.Cl (centres unmarked) | -69.3
15 | COc1ccc(CNC(=O)C2CCC(CNS(=O)(=O)c3cccs3)CC2)cc1 (centres unmarked) | -18.9
16 | O=S(=O)(c1ccccc1)N(CC(O)COc1ccccc1)c1ccccc1 (centres unmarked) | -26.6
17 | Cc1c(Cl)ccc2c1NC(=O)C21NC(CCC(N)=O)[C@H]2C(=O)N(c3ccc(Cl)cc3)C(=O)[C@H]21 (some centres unmarked) | 7.5
18 | Nc1c2c(nc3sc4c(c13)CCCC4)CCCC2 | -70.4
19 | N#Cc1ccccc1Sc1ccccc1C(=O)NCC(c1ccco1)N1CCCC1 (centres unmarked) | -27.9
20 | CCN(CC)CCN(CC)Cc1ccccc1Br | -19.8
21 | CC1CCCN(Cc2c(O)ccc3c(=O)c(-c4nc5ccccc5s4)c(N)oc23)C1 (centres unmarked) | -0.886
22 | COc1ccc(-c2cn(CCO)c(-c3ccc(Cl)nc3)n2)cc1 | -9.71
23 | CCc1ccc2c(CN(C)Cc3ccccc3OC)cc(=O)oc2c1.O=C(O)C(=O)O | -21.3
24 | CN(C)C1=NCCN1CCc1ccc(F)cc1 | -9.03

Row | SMILES | hERG current change (%, negative = inhibition) at 10uM [%]
25 | CCOC(=O)CSc1nc2c(sc3ccc([N+](=O)[O-])cc32)c(=O)n1Cc1ccco1 | -32.4
26 | Cc1cccc(C(=O)NCC(c2ccco2)N2CCc3ccccc32)c1 (centres unmarked) | -25.6
27 | COc1cc(OC)cc(C(=O)N[C@H](C(=O)Nc2cc(C)cc(C)c2)C(C)C)c1 | -54.7
28 | Cc1ccccc1/C=C\c1nc2ccccc2c(=O)[nH]1 | 10.5
29 | COc1ccc(S(=O)(=O)N2CC(O)CC2C(=O)Nc2cccnc2)cc1 (centres unmarked) | 11.1
30 | COc1ccc(N(Cc2cc3ccccc3[nH]c2=O)S(=O)(=O)c2ccccc2)cc1 | 2.91
31 | CCOc1ccccc1OCC(=O)OCC(=O)c1c(N)n(CC(C)C)c(=O)n(C)c1=O | -67.5
32 | COC(=O)C1=C(C)Nc2ncnn2C1c1cccnc1 (centres unmarked) | 2.93
33 | O=C(Nc1ccc(S(=O)(=O)N2CCCC2)cc1)c1ccccc1 | -7.24
34 | O=C(Nc1ccnn1C1CCN(C(=O)c2cc(Cl)ccc2F)CC1)C1CCOC1 (centres unmarked) | 23.6
35 | CCOc1cc2[nH]c(=S)n(CCC(=O)NCc3ccco3)c(=O)c2cc1OCC | 23.6
36 | COc1ccc(C)cc1NC(=O)C(NCC(O)c1ccccc1)c1ccccc1.O=C(O)C(=O)O (centres unmarked) | -21.7
37 | O=C(C1CCCN(S(=O)(=O)c2cccc3cccnc23)C1)N1CCN(c2ccc(F)cc2)CC1 (centres unmarked) | -67.5
38 | COc1ccc(N(CC(=O)N2CCN(C)CC2)S(=O)(=O)c2cc(C)ccc2OC)cc1Cl | -60.3
39 | COC(=O)C1=C(c2ccc(S(C)(=O)=O)cc2)C[C@@H]2CC[C@H]1N2C(=O)NCCNC(C)=O | 14.6
40 | O=C(OCCN1C(=O)c2ccccc2C1=O)c1cc2ccccc2o1 | 1.62
41 | CCOC(=O)c1c(-c2ccccc2)cn2c(C)cc(C)nc12 | -22.9
42 | CC1CCN(C(=O)COc2ccc(S(=O)(=O)N3CCOCC3)cc2)CC1 | -1.39
43 | CCOC(=O)C1(CCOc2ccccc2)CCN(Cc2ccccc2OC)CC1 | -71.4
44 | O=[N+]([O-])c1ccc(C(O)CNC(=S)Nc2ccccc2)cc1 (centres unmarked) | -11.6
45 | Cc1cc(C)c(NC(=O)COC(=O)C2CCCCC2)c(C)c1 | 4.87
46 | CCN(CC)S(=O)(=O)c1cc(NC(=O)Cn2cnc3ccccc3c2=O)ccc1C | -54.8
47 | CC(=O)N1CCN(c2ccc(NC(=O)c3cccc(C)c3)cc2)CC1 | 18.5
